Experimental data: ChEMBL document CHEMBL1961873, “Compounds: GSK PKIS; Assays: Nanosyn kinase panel” (2012)

Legend:
[1] = target: Ribosomal protein S6 kinase alpha-6 (Homo sapiens) (UniProt Q9UK32); conditions: at 1 µM;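 also: each value is a mean inhibition of RSK4 from a GSK PKIS panel screen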
[2] = target: T1, Serine/threonine-protein kinase Sgk1 (Homo sapiens) (UniProt O00141); conditions: at 0.1 µM
T1 sequence (whole entry): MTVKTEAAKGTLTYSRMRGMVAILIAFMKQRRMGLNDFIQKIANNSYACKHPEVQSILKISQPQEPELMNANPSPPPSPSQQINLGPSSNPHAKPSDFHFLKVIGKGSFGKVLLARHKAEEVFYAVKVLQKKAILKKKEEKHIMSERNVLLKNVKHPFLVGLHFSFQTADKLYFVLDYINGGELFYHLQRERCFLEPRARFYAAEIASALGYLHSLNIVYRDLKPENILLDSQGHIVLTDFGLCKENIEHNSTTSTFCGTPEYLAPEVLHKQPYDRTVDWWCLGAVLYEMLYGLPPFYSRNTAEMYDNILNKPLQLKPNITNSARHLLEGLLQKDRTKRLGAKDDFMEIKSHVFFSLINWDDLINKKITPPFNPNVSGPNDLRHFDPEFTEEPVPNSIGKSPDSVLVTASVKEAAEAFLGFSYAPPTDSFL

[3] = target: T1, Serine/threonine-protein kinase Sgk1 (Homo sapiens); conditions: at 1 µM
[4] = target: T2, Serine/threonine-protein kinase Sgk2 (Homo sapiens) (UniProt Q9HBY8); conditions: at 0.1 µM
T2 sequence (whole entry): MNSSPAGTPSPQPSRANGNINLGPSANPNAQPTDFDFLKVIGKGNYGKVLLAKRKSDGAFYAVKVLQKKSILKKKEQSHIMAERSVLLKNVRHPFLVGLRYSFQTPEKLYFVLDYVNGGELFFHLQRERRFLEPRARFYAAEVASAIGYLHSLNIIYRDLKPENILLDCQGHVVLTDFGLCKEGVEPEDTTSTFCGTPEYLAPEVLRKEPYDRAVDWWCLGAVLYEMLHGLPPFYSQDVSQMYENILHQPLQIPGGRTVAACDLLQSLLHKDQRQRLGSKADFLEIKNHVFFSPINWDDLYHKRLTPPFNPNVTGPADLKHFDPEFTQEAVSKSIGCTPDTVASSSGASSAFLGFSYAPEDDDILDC

[5] = target: T2, Serine/threonine-protein kinase Sgk2 (Homo sapiens); conditions: at 1 µM
[6] = target: T3, Serine/threonine-protein kinase Sgk3 (Homo sapiens) (UniProt Q96BR1); conditions: at 0.1 µM
T3 sequence (whole entry): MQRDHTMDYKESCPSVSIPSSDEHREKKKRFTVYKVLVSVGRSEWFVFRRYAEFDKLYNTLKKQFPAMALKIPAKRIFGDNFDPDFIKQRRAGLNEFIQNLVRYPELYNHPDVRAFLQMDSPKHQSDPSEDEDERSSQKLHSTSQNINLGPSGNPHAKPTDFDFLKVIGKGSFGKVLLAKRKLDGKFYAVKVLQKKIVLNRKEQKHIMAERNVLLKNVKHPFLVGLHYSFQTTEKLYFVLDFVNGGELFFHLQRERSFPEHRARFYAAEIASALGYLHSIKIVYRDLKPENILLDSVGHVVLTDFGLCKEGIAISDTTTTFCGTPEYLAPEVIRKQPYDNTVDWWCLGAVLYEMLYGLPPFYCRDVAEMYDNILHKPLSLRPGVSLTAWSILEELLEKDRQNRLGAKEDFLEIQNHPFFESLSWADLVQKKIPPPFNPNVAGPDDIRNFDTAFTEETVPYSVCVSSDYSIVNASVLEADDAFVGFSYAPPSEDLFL

[7] = target: T3, Serine/threonine-protein kinase Sgk3 (Homo sapiens); conditions: at 1 µM
[8] = target: 5'-AMP-activated protein kinase catalytic subunit alpha-1 (Homo sapiens) (UniProt Q13131); conditions: at 0.1 µM
5'-AMP-activated protein kinase catalytic subunit alpha-1 (Homo sapiens), sequence (Q13131 whole entry, looked up): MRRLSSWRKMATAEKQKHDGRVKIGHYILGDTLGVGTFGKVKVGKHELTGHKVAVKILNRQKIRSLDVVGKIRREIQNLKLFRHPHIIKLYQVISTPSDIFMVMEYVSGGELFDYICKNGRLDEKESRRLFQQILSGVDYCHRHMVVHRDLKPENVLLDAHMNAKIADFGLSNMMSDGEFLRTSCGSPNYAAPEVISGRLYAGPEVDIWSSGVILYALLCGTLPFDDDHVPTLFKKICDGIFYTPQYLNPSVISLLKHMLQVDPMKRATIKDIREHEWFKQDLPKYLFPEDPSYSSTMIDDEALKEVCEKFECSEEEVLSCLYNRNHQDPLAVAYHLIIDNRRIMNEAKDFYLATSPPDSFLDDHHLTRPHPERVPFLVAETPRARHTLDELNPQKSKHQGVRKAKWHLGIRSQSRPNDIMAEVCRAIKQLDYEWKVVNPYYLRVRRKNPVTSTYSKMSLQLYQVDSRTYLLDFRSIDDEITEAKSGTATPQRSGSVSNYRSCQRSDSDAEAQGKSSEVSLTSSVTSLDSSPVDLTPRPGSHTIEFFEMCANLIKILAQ

[9] = target: 5'-AMP-activated protein kinase catalytic subunit alpha-1 (Homo sapiens) (UniProt Q13131); conditions: at 1 µM
[10] = target: 5'-AMP-activated protein kinase catalytic subunit alpha-2 (Homo sapiens) (UniProt P54646); conditions: at 0.1 µM
5'-AMP-activated protein kinase catalytic subunit alpha-2 (Homo sapiens), sequence (P54646 whole entry, looked up): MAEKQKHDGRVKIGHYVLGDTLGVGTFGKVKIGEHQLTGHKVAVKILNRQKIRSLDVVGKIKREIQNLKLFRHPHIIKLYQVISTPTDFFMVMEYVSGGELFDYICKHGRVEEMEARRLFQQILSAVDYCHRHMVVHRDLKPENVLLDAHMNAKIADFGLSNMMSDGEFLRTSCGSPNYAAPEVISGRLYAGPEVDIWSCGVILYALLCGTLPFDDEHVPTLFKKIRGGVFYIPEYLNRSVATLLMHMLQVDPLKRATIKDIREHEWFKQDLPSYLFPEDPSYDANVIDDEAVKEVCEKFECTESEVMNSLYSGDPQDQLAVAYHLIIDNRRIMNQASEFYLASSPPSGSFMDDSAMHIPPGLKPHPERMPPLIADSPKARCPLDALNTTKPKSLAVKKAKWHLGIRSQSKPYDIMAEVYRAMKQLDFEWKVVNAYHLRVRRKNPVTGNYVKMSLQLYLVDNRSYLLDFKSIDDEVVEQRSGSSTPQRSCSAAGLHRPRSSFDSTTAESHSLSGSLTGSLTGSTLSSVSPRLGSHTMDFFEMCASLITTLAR

[11] = target: 5'-AMP-activated protein kinase catalytic subunit alpha-2 (Homo sapiens) (UniProt P54646); conditions: at 1 µM
[12] = target: T4, NUAK family SNF1-like kinase 1 (Homo sapiens) (UniProt O60285); conditions: at 0.1 µM
T4 sequence (whole entry): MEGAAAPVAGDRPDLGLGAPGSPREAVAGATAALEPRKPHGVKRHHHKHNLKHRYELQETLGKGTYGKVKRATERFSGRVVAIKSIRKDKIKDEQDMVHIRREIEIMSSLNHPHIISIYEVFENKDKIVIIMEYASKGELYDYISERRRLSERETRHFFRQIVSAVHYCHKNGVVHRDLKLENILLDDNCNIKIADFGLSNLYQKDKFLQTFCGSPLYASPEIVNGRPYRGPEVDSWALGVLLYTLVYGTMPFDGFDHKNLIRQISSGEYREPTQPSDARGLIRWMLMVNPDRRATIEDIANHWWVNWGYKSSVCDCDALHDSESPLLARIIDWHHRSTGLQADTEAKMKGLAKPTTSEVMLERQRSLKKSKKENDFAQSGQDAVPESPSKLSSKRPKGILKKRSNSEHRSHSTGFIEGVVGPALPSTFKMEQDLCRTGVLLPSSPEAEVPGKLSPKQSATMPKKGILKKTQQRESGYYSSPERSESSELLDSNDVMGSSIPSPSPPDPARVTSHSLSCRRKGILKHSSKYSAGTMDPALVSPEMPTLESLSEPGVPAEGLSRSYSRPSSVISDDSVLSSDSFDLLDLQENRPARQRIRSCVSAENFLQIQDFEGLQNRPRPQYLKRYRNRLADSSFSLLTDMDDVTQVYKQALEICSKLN

[13] = target: T4, NUAK family SNF1-like kinase 1 (Homo sapiens); conditions: at 1 µM
[14] = target: T5, Serine/threonine-protein kinase BRSK1 (Homo sapiens) (UniProt Q8TDC3); conditions: at 0.1 µM
T5 sequence (whole entry): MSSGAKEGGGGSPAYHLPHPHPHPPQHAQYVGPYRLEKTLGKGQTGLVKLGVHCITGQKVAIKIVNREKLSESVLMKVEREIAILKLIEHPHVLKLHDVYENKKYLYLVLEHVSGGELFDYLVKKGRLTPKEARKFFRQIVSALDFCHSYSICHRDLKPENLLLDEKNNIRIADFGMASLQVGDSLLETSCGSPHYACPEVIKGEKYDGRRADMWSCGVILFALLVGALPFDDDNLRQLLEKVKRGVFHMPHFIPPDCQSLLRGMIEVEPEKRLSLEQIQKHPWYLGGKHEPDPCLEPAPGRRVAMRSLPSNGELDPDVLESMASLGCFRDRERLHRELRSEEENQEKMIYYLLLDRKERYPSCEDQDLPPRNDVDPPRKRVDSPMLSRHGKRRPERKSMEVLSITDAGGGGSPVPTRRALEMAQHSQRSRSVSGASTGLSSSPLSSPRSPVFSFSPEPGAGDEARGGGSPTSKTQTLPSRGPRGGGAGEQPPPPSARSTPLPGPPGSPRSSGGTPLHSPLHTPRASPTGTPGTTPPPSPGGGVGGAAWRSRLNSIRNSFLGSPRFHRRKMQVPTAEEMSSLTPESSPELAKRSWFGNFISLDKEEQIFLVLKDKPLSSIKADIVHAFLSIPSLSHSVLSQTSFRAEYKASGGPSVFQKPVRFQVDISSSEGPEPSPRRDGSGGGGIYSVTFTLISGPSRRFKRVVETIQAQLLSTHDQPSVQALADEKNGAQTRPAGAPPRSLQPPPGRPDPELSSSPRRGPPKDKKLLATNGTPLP

[15] = target: T5, Serine/threonine-protein kinase BRSK1 (Homo sapiens); conditions: at 1 µM
[16] = target: T6, Serine/threonine-protein kinase BRSK2 (Homo sapiens) (UniProt Q8IWQ3); conditions: at 0.1 µM
T6 sequence (whole entry): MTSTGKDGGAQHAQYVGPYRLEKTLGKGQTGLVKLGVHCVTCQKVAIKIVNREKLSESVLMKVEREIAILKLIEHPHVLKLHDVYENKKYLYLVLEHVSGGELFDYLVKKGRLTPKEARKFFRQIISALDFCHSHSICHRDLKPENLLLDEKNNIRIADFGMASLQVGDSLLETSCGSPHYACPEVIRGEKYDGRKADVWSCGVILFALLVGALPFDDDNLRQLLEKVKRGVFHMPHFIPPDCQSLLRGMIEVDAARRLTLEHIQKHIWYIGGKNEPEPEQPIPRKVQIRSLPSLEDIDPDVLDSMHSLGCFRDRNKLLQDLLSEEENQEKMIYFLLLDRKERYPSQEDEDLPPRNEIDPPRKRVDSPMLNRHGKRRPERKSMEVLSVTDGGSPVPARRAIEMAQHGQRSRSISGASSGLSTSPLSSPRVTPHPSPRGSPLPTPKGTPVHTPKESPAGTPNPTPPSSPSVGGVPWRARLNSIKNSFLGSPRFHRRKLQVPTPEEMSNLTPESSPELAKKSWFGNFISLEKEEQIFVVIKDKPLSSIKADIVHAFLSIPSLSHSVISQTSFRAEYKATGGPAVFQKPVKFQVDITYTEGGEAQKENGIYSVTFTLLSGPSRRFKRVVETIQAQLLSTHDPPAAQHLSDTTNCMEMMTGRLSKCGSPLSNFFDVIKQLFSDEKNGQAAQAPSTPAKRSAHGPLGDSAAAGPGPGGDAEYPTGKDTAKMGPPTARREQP

[17] = target: T6, Serine/threonine-protein kinase BRSK2 (Homo sapiens); conditions: at 1 µM
[18] = target: Calcium/calmodulin-dependent protein kinase type 1D (Homo sapiens) (UniProt Q8IU85); conditions: at 0.1 µM
Calcium/calmodulin-dependent protein kinase type 1D (Homo sapiens), sequence (Q8IU85 whole entry, looked up): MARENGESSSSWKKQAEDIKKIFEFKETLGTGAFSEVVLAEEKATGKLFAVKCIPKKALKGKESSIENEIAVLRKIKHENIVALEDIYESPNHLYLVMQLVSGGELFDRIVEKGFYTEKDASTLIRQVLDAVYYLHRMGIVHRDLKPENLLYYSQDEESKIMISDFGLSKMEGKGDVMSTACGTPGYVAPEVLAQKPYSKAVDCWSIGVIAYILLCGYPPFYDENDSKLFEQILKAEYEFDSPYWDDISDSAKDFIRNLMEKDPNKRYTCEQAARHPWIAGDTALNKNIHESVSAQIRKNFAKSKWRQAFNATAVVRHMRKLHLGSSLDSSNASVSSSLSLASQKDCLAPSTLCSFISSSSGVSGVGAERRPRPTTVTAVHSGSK

[19] = target: Calcium/calmodulin-dependent protein kinase type 1D (Homo sapiens) (UniProt Q8IU85); conditions: at 1 µM
[20] = target: Calcium/calmodulin-dependent protein kinase type II subunit alpha (Homo sapiens) (UniProt Q9UQM7); conditions: at 0.1 µM;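 also: reported values are averages (mean inhibition of CAMK2A)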
Calcium/calmodulin-dependent protein kinase type II subunit alpha (Homo sapiens), sequence (Q9UQM7 whole entry): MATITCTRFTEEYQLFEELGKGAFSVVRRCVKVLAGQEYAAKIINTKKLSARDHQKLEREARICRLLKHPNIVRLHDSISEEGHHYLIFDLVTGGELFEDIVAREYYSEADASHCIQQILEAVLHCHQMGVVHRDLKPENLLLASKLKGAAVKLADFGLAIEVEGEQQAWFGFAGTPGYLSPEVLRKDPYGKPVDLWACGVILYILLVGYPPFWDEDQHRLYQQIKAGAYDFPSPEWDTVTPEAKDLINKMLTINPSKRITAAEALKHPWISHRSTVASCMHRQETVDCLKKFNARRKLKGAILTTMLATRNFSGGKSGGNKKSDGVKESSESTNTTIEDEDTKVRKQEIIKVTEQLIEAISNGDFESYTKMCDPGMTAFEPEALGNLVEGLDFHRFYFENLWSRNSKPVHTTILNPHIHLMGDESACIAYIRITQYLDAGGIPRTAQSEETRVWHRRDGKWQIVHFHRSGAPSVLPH

Ribosomal protein S6 kinase alpha-6 (Homo sapiens), sequence (Q9UK32 whole entry): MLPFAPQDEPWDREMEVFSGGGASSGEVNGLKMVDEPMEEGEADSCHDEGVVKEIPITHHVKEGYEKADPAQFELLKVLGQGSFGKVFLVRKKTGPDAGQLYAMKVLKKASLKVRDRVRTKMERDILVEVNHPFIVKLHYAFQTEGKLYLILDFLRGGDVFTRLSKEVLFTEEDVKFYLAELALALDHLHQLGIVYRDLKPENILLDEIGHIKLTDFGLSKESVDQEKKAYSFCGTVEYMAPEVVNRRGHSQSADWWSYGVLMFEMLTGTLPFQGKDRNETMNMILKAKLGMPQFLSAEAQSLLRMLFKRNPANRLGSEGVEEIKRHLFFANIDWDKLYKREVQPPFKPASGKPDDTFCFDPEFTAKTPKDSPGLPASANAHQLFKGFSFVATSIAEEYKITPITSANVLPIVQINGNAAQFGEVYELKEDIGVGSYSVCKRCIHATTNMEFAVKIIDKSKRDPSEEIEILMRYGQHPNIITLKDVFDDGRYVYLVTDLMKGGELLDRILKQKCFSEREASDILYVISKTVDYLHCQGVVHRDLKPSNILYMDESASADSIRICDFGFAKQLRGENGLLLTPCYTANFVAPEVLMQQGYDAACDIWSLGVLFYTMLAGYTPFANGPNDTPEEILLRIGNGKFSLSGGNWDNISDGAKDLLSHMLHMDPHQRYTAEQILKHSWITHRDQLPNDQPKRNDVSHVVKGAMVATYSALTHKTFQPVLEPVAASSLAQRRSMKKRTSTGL

| SMILES | inhibition [1] | inhibition [2] | inhibition [3] | inhibition [4] | inhibition [5] | inhibition [6] | inhibition [7] | inhibition [8] | inhibition [9] | inhibition [10] | inhibition [11] | inhibition [12] | inhibition [13] | inhibition [14] | inhibition [15] | inhibition [16] | inhibition [17] | inhibition [18] | inhibition [19] | inhibition [20] |
| --- | --- | --- | --- | --- | --- | --- | --- | --- | --- | --- | --- | --- | --- | --- | --- | --- | --- | --- | --- | --- |
| Nc1nccc(-c2c(-c3ccc(F)cc3)ncn2C2CCC(O)CC2)n1 (stereo not given) | 3.39% | -2.26% | -1.85% | -3.55% | 7.09% | 0.34% | 1.61% | 3.45% | 0.93% | 0.71% | -1.6% | 9.02% | 39.9% | 0.33% | 1.44% | 1.13% | 1.19% | -2.47% | -0.75% | -3.31% |
| COc1ccc2cc(-c3c(-c4ccncc4)nc(-c4ccc([S+](C)[O-])cc4C)n3C)ccc2c1 (stereo not given) | 0.61% | -0.3% | 0.17% | -1.2% | 0.22% | -0.05% | 0.65% | -0.62% | -0.8% | 3.22% | 1.05% | -1.98% | 4.95% | -0.02% | 3.28% | 0.33% | 3.47% | 0% | 1.15% | -2.89% |
| CN(C)c1ccc2c(c1)/C(=C/Nc1ccc(S(N)(=O)=O)cc1)C(=O)N2 | 20.9% | 2.27% | 5.38% | 0.91% | -1.11% | 1.07% | -1.85% | 10.2% | 44.5% | 7.02% | 26.8% | 39.5% | 55.6% | 11.3% | 42.7% | 18.5% | 54.2% | 0.43% | 4.29% | 3.79% |
| NC(=O)c1cc(-c2ccc(F)cc2)cc(-c2ccncc2)c1N | 0.89% | 3.79% | 4.51% | 1.44% | 2.58% | 3.22% | 5.96% | 2.78% | 2.57% | 2.54% | 2.48% | -0.64% | -1.26% | 0.38% | -1.89% | 1.65% | 2.63% | -0.61% | 0.29% | 3.47% |
| CN(C)CCCNc1nccc(-c2c(-c3ccc(F)cc3)nn3cc(C(F)(F)F)ccc23)n1 | 2.42% | 1.95% | 2.09% | 2.67% | 1.75% | 1.92% | 0.78% | 1.32% | 1.37% | 0.22% | 2.79% | -1.31% | 7.22% | 1.29% | 4.81% | 0.82% | 4.17% | 1.56% | 1.39% | 3.05% |
| NS(=O)(=O)c1ccc(N/N=C2\C(=O)Nc3ccc(-c4cnco4)cc32)cc1 | 5.02% | 1.68% | 10.2% | 1.11% | 3.35% | 1.34% | 5.76% | 3.38% | 15.9% | 5.38% | 11.8% | 5.26% | 35.2% | 2.76% | 14.5% | 3.56% | 23.8% | -0.53% | 2.62% | 0.21% |
